Test results taken from PubChem BioAssay (NCI).
This is part of a sample that, as a whole, favours compounds with a hit. Of some 83,000 tested, about 20% had one in any assay.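 Note: values are percent growth. 100 is the growth of untreated cells, values between 100 and 0 indicate rising inhibition; between -100 and 0 indicates cell death.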 Unmarked numbers belong to inactive results. Activity calls are given as the source filed them. The calls were made as follows: active = growth percent below 10; inactive = the rest.

Columns and labels:
Assay in all cases: NCI-60 one-dose screen, 48 h (100 = growth as untreated, 0 = no growth, -100 = all killed)
Conditions in all cases: 10 µM unless noted
[1] = test system: HCT-15 colon
[2] = test system: HT29 colon
[3] = test system: SNB-75 CNS
[4] = test system: SNB-19 CNS
[5] = test system: U251 CNS
[6] = test system: PC-3 prostate
[7] = test system: SK-MEL-5 melanoma
[8] = test system: UACC-62 melanoma
[9] = test system: LOX IMVI melanoma
[10] = test system: SK-MEL-28 melanoma
[11] = test system: SK-MEL-2 melanoma
[12] = test system: EKVX NSCLC
[13] = test system: SN12C renal
[14] = test system: UO-31 renal
[15] = test system: TK-10 renal
[16] = test system: ACHN renal
[17] = test system: CAKI-1 renal
[18] = test system: A498 renal
[19] = test system: CCRF-CEM leukemia
[20] = test system: MOLT-4 leukemia

SMILES	growth [1]	growth [2]	growth [3]	growth [4]	growth [5]	growth [6]	growth [7]	growth [8]	growth [9]	growth [10]	growth [11]	growth [12]	growth [13]	growth [14]	growth [15]	growth [16]	growth [17]	growth [18]	growth [19]	growth [20]
CCN(C(=O)CN1CCN(c2cc3c(cc2F)c(=O)c(C(=O)O)cn3CC)CC1)c1nc(-c2ccccc2)cs1	12.3%	0.981% (active)	-5.25% (active)	6.46% (active)	6.31% (active)	2.39% (active)	-55.6% (active)	-5% (active)	-35% (active)	41.9%	-15.3% (active)	21.2%	2.74% (active)	12.4%	14.6%	8.13% (active)	11.7%	-6.64% (active)	14%	11.4%
NC(=S)N/N=C/c1cc(-c2cccc(N)c2)ccn1	23.8%	34.8%	35.1%	42.9%	16.1%	58.8%	8.97% (active)	-2.21% (active)	15.6%	52.1%	45.5%	37.8%	16.7%	12.4%	46.6%	7.92% (active)	-9.57% (active)	37.3%	6.08% (active)	7.42% (active)
CCN(CC)CCCCNc1ccc(NCCCCN(CC)CC)c2c1C(=O)c1ccccc1C2=O	76.2%	-54.8% (active)	142%	106%	85.5%	94.1%	106%	111%	-56.6% (active)	116%	105%	100%	84.1%	62.3%	57.8%	88.4%	81.5%	110%	78.6%	62.9%
CC1(C)CC(=O)C(c2c(-c3ccccc3)[nH]c3[nH]c(=S)[nH]c(=O)c23)=C(O)C1	112%	106%	107%	93%	105%	83%	108%	92.4%	111%	110%	94.7%	89.8%	99%	90.9%	107%	97.3%	125%	100%	92%	
CNCc1cccc2c1OCCOCCOCCN(C)S(=O)(=O)c1ccc(cc1)-c1cnc(N)c(n1)C(=O)N2	11.4%	13.2%	33.2%	93.3%	12.8%	54.1%	82.5%	29.4%	-16% (active)	68%	56.7%	43.6%	37%	36.5%	53.3%	22.1%	44.6%	36.7%	-23.6% (active)	0.352% (active)
CC/C=C\C[C@H](F)C/C=C1/C(=O)C=C[C@@H]1C/C=C\CCCC(=O)O	29.4%	29.5%	81.4%	63.5%	19.2%	55%	15.5%	27.5%	-42.6% (active)	46.7%	65.2%	75.1%	44.3%	57.5%	128%	39.5%	42.5%	106%	-7.62% (active)	-4.45% (active)
CCCCCCCCCCCCCCCCCCSC1=CC(=O)C(OC)=C(OC)C1=O	98.7%	107%	95.1%	91.9%	76.4%	52%	86.3%	77%	45.9%	97.3%	96.5%	91.3%	80.9%	76.6%	91.6%	93.1%	96.3%	97.1%	91.9%	91.9%
CCn1cc2c(cc1=O)-c1nc3ccccc3c3ccnc(c13)C2=O	50.2%	57.3%	46.9%	37.4%	44.6%	63.5%	42.8%	37.9%	57%	72.4%	62.3%	87.8%	16.5%	42.5%	86.1%	10.1%	60%	81.7%	104%	80.6%
Nc1nc2c(c3ncccc13)C(c1cccc(Br)c1)Cc1ncccc1-2 (centres undefined)	17.6%	0.652% (active)	30.1%	31.6%	11.3%	25.6%	31.8%	27.4%	38.9%	55.1%	3.12% (active)	41%	34.4%	33.8%	35.2%	43%	41.4%	-14.9% (active)	8.84% (active)	7.86% (active)
O=C(O)c1ccc(=O)[nH]n1	101%	123%	98.4%	102%	109%	103%	110%	98.2%	96.2%	109%	116%	116%	94.3%	88.3%	117%	98.8%	109%	105%	112%	89%
CS(=O)(CCCCN=C=S)=NC(=O)c1c(F)c(F)c(F)c(F)c1F (centres undefined)	59.4%	90.2%	97.4%	90.4%	89.6%	88.6%	98.7%	88.7%	60.6%	97.6%	88.3%	99%	90.9%	90%	76.9%	49.6%	96.3%	88.8%	73.5%	82.5%
O=C(/C=C/c1cc2ccccc2[nH]c1=O)/C=C/c1cc2ccccc2[nH]c1=O	48.2%	-39.2% (active)	19.5%	44.5%	-9.57% (active)	9.61% (active)	-22.8% (active)	13.5%	-65.4% (active)	37.9%	54%	47.3%	23.8%	-83.8% (active)	-14.8% (active)	-11.2% (active)	31.9%	30.4%	17.8%	31.6%
N=c1c2ccccc2nc2n1CCCCC2	110%	110%	99.7%	103%	101%	116%	100%	106%	106%	103%	114%	103%	104%	89.7%	123%	105%	95.1%	121%	92.9%	117%
CNc1nc(C)c(-c2nc(Nc3cccc(S(N)(=O)=O)c3)ncc2F)s1	1.76% (active)	0.997% (active)	-19.2% (active)	7.87% (active)	4.31% (active)	11.7%	-23.3% (active)	-48.6% (active)	0.394% (active)	-38% (active)	-50.9% (active)	4.38% (active)	-17.2% (active)	1.38% (active)	-2.07% (active)	2.7% (active)	14.8%	-38.8% (active)	-2.73% (active)	-26.9% (active)
COc1ccc(/C(=C/c2ccc3ccccc3c2)c2nn[nH]n2)cc1OC	31.1%	5.54% (active)	-7.45% (active)	51.1%	14.3%	18.6%	23.5%	21.5%	37.6%	56.6%	40.3%	43.9%	37.2%	41.4%	54.5%	54.4%	23.3%	14.5%	19.7%	37.8%
O=C1c2ccccc2-c2nccc3cc(Cl)nc1c23	17.6%	14.3%	65.1%	105%	32.8%	8.78% (active)	-89% (active)	27.7%	-22.5% (active)	55.8%	22.2%	-17.3% (active)	-30.7% (active)	-18.5% (active)	61.1%	-46.4% (active)	32.9%	90.2%	19.4%	26%
